# Values joined by “and” are separate entries in the source; they are usually repeats but may differ in a detail not shown here. Equal entries are not always repeated. Among all 16,000 compounds or so, about 2,600 (16%) were called active. Inconclusive results (about 20%) are left out. A selection follows. A number with no mark means an inactive call. Calls follow the shape of the dose curve; as a rule, active = well fitted curve in the direction sought with a large enough effect; inconclusive = small, poorly fitted or top-dose-only effect, or effect the other way; inactive = no such curve, though single readings can be large or run the other way.
# Target: Cytochrome P450 2D6 (Homo sapiens) (UniProt P10635)
# Assay: Cytochrome panel assay with activity outcomes
# Details: recombinant CYP, pro-luciferin dealkylation, luminescence, p450-cyp2d6; series mostly up to 57.1 µM
# % is scaled to controls: 0 for no effect and ±100 for the full control effect.
# Cytochrome P450 2D6 (Homo sapiens), sequence (P10635 whole entry, looked up): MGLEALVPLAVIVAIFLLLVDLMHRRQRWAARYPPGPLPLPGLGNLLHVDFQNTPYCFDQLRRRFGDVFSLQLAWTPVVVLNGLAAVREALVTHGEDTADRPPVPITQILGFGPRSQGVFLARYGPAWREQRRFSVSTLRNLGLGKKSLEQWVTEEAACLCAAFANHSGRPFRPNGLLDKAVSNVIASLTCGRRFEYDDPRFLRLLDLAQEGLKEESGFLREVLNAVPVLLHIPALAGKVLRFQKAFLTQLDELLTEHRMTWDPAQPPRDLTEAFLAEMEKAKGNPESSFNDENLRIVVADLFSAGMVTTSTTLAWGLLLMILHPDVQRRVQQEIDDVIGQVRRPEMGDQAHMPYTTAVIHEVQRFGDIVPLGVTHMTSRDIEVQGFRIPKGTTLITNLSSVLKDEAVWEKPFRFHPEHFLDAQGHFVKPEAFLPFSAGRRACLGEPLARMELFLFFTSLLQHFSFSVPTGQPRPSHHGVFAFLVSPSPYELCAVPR
Structure (SMILES),AC50,"activity, negative = inhibition"
O=C(CSc1nc2ccccc2[nH]1)Nc1c(F)cccc1F,inactive,
CCOc1nc(N=C(N)N)nc2c(C)cccc12,inactive,
COC(=O)CCSc1cc([N+](=O)[O-])cc2c1c(C1OCCS1)nn2-c1ccccc1 (stereo not given),12.6 µM (active),
CC(=O)N1CCC2(CCCN(Cc3ccccc3)C2)CC1,2.51 µM (active),
CC1CCC(C(=O)NC(C(=O)N2CCC(N3CCCCC3)CC2)C(C)C)CC1 (stereo not given),inactive,
CC(=O)N(C)c1nnc(-c2cnccn2)s1,inactive,
O=S(=O)(NCc1cn2ccsc2n1)c1ccc(Oc2ccccc2)cc1,inactive,
CC(C)OC(=O)c1cccc(C(=O)Oc2ccc(Br)cc2)n1,inactive,
COc1ccc2c(c1)-c1c(sn(-c3ccc(OC)c(OC)c3)c1=S)C(C)(C)N2,inactive,
Cc1ccc(SCC(=O)Nc2cccc(NC(=O)c3ccco3)c2)cc1,20 µM (active),
COc1ccccc1OCC(=O)NNC(=O)c1cnccn1,inactive,
COC(=O)c1[nH]c(C)c(/C(O)=C2\C(=O)C(=O)N(CCN(C)C)C2c2cccs2)c1C (stereo not given),inactive,
CC(C)NC(=O)N1CCCC2(CCN(C(=O)c3cccn3C)CC2)C1,inactive,
NC(=O)CNC(=O)[C@@H]1CC2(CC(c3ccc(Cl)cc3)=NO2)CN1C(=O)c1ccccc1 (stereo not given in full),inactive,
CN1CCN(c2ncc3nc(-c4ccc(Cl)cc4)c(=O)n(Cc4cccs4)c3n2)CC1,inactive,
COc1ccc(/C(C)=N/NC(=O)c2ccc(N(C)C)cc2)cc1,inactive,
CN1CCN(c2ncnc3ccc(-c4cccc(C#N)c4)cc23)CC1,inactive,
CC(C)CN(CC(C)C)C1=N/C(=C\c2ccco2)C(=O)N1c1ccccc1,inactive,
Cc1ccc(S(=O)(=O)Oc2cc(N)c3c(n2)CCC3)cc1,,-20.4% [at 11.4 µM]
CCCc1ncc(C[n+]2ccccc2C)c(N)n1,,-3.66% [at 25.6 µM]
Cc1ccc(S(=O)(=O)Oc2ccc(/C=C(/NC(=O)c3ccccc3)C(=O)Nc3ccccc3)cc2)cc1,inactive,
CC(C)(C)CNCCO,,17.6% [at 11.4 µM]

Structure (SMILES),AC50,"activity, negative = inhibition"
NC(=NC1C2CC3CC(C2)CC1C3)Nc1ccc(I)cc1 (stereo not given),0.0398 µM (active),
CN(Cc1ccco1)c1ncnc2ccc(-c3cccnc3)cc12,2 µM (active),
Cc1ccc(-c2c(C#N)c(N)n(-c3ccccc3)c(=O)c2C#N)cc1,inactive,
Clc1ccccc1-c1ccc2ncnc(NCCN3CCOCC3)c2c1,10 µM (active),
CS(=O)(=O)N1CCC[C@@]2(CCN(C(=O)Nc3cccc(C#N)c3)C2)C1,inactive,
COc1cccc(-c2cncnc2NCc2cccc(C)c2)c1,12.6 µM (active),
COC(=O)c1cc2c(ccn2-c2ccc(F)cc2)n1C(C)C,inactive,
Cc1ccc(Oc2cc(N3CCOCC3)nc(-c3ccccc3)n2)cc1,inactive,
N#CC1=C(SCC(N)=O)NC2=C(C(=O)c3ccccc32)C1c1ccc(Cl)cc1 (stereo not given),inactive,
O=C(NCCCN1CCCC1=O)c1ccc(CNS(=O)(=O)c2ccc(F)cc2)cc1,inactive,
CC(C)NC(=O)N1CC[C@@]2(CCCN(S(C)(=O)=O)C2)C1,inactive,
CCC1(c2ccccc2)C(=O)NCNC1=O,inactive,
COc1ccc(CNC(=O)c2csc(Cc3ccc(OC)cc3)n2)cc1,inactive,
CN(C)CC/C=C1\c2ccccc2COc2ccccc21,15.8 µM (active) and 3.16 µM (active) and 3.98 µM (active),
CC(C)(C)NS(=O)(=O)c1ccc(NC(=O)C(Sc2ccccc2)c2ccccc2)cc1 (stereo not given),3.55 µM (active),
CC(N)=NCCCC[C@H](N)C(=O)O,inactive,
O=[N+]([O-])c1ccc(N2CCCCC2)c(Cl)c1N1CCCCC1,inactive,
CC(C)=CCC/C(C)=C/CO/N=C1/C[C@@H](O)[C@@H](O)[C@@H]2[C@@H]3C(=O)N(Cc4ccccc4)C(=O)[C@H]3CC[C@H]12,,-8.8% [at 11.4 µM]
Cc1ccc(S(=O)(=O)N2CCC(C(=O)O)(c3ccccc3)CC2)cc1,,7.29% [at 11.4 µM]
CCNc1ncc2nc(CCc3ccccc3)c(=O)n(Cc3cccc(OC)c3)c2n1,inactive,
O=[N+]([O-])c1cccc2cn[nH]c12,inactive,
Cc1ccc(NC(=O)NCCCc2ccccc2)cc1,inactive,

Structure (SMILES),AC50,"activity, negative = inhibition"
COc1ccc(-c2nc3cnc(OC)nc3n(Cc3cccc(OC)c3)c2=O)cc1,inactive,
COC(=O)c1c(NC(=O)Cn2cc([N+](=O)[O-])cn2)sc2c1CCC2,inactive,
Cc1cc(C)c(C#N)c(SCC(=O)C(C)(C)C)n1,inactive,
CC(=O)[C@@H](C)CCO[C@@]1(C)OCC[C@@H]1C,,0.323% [at 11.4 µM]
COc1cc2nc(SCc3ccc(Cl)cc3Cl)n(Cc3cccs3)c(=N)c2cc1OC,2.24 µM (active),
c1cncc(CNc2nc(-c3ccc4c(c3)OCO4)nc3ccccc23)c1,12.6 µM (active),
CO[C@H]1COC(=O)CCC[C@@H](C)[C@H](OC)COC(=O)[C@H]2CCCN2C(=O)C/C=C\[C@@H]1C,,6.78% [at 11.4 µM]
Cn1nc(C(F)(F)F)c(/C=N/OC(=O)c2ccc(Cl)cc2)c1Cl,15.8 µM (active),
CC(=O)NCCNc1ncnc2ccc(-c3ccc(C(=O)N(C)C)cc3)cc12,inactive,
COc1ccc2[nH]cc(CCNc3ccnc(-c4ccc(N(C)C)cc4)n3)c2c1,10 µM (active),
O=C(CN1CCN(Cc2ccccc2)CC1)c1ccc(Br)cc1,1.41 µM (active),
O=C(N/N=C/C=C/c1ccc([N+](=O)[O-])cc1)c1cccs1,inactive,
COc1ccc(C(=O)N2CC3(CC(c4cccc([N+](=O)[O-])c4)=NO3)C[C@H]2C(=O)NCC(N)=O)cc1 (stereo not given in full),inactive,
CN1CCN(NC(=O)CN2C(=O)/C(=C/c3c(Cl)cccc3Cl)SC2=S)CC1,inactive,
CC12c3ccccc3C(c3ccccc31)C1C(=O)N(Cc3cccnc3)C(=O)C12 (stereo not given),inactive,
COc1ccc(CNC(=O)/C=C/c2ccc(OCCCF)cc2)cc1,inactive,
CCCN(CCC)CCCNC(=O)c1cc2cc3ccc(OC)cc3nc2o1,inactive,
Cc1o[nH]c(=O)c1CC[C@H](N)C(=O)O,inactive,
COCCn1c(=O)c(-c2cccs2)nc2cnc(N3CCN(C)CC3)nc21,inactive,
Cc1ccc(CNC(=O)CCc2c(C)nc3ncnn3c2C)cc1,inactive,
CCOC(=O)C1=C(c2ccccc2)OC(N)=C(C#N)C1c1ccc(Cl)s1 (stereo not given),inactive,
